# Experimental data reported in PubChem BioAssay (EPA / NIEHS).
# Active and inactive are the calls of the source. How the source made its calls: active means hit-call score of the fitted dose curve at least 0.9, where 1 is the maximum; inactive means score below 0.9.
# Read-out: Nuclear factor NF-kappa-B p105 subunit (Homo sapiens) (UniProt P19838)
# Experiment: LTEA_HepaRG_NFKB1: Life Technologies and Expression Analysis (LTEA) Assay for Nuclear Factor Kappa B Subunit 1 (NFKB1) using HepaRG (AID 2283521);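 on outcome: TaqMan qRT-PCR transcript normalised to ACTB GAPDH and POLR2A housekeeping genes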
# Conditions: mRNA level, 48 h; actives raise or lower the signal
# Method: LTEA_HepaRG is a cell based, multiplexed-readout assay that uses HepaRG, a human liver cell line, with measurements taken at 48 hours after chemical dosing on a 96-well plate.LTEA_HepaRG_NFKB1 is one of 102 assay component(s) measured in the LTEA HepaRG cell culture assay. It is a marker of Cell proliferation, survival, death.Data from the assay component LTEA_HepaRG_NFKB1 was analyzed into 1 endpoint. This assay endpoint, LTEA_HepaRG_NFKB1, was analyzed with bidirectional fitting relative to DMSO as the negative control and baseline of activity. Using a type of inducible reporter, measures of mRNA induction for gain or loss-of-signal activity can be used to understand regulation of transcription factor activity. To generalize the intended target to other relatable targets, this assay endpoint is annotated to the dna binding intended target family, where the subfamily is NF-kappa B.
# A total of 1060 chemcials from the ToxCast library were tested in eight-point concentration-response experiments. Cell culture and cytotoxicity assays were conducted at Thermo Fisher Scientific's Custom Services facility (Madison, WI). A single lot of human HepaRG cells (Thermo Fisher Scientific, Frederick, MD) was used for the cell culture experiments. 96-well format collagen type I coated plates of human HepaRG cells were prepared using established methods. Briefly, cryopreserved HepaRG cells were thawed, plated at a density of approximately 100,000 cells/well in HepaRG Thaw, Plate, and General Purpose media (HPRG770, Thermo Fisher Scientific), and incubated for 48 hours. 0.5% DMSO was selected as vehicle control to balance the requisite need of DMSO in HepaRG cultures to maintain differentiation (for example, baseline metabolism, proportions of hepatocytes vs. cholangiocytes), while enabling further hepatic receptor pathway activation (for example, PXR and CAR) in response to chemical exposure. 48 hours after plating, the culture medium was replaced with HepaRG Serum-Free Incudtion Media. Cells were exposed to each test chemical in duplicate and maintained in CO2 incubators for another 48 hours. Chemical plates were thawed to room temperature and 200x concentrations of treatment groups were prepared. 8-point conentration-reponse curves were made with the highest exposure at 100 uM, followed by half-log dilutions, all in 0.5% DMSO. Each test plate contained variouse controls, induction positive controls (1mM phenobarbital), cytotoxicity positive controls ([…] aflatoxin B1), vehicle controls (0.5% DMSO), and total lysis controls (0.5% DMSO). Cell morphology images were taken using an Essen IncuCyte FLR automated microscope, with six 96-well plates imaged in about 24 minutes. Images were captured and exported and JPEG files. Spent culture media was transfered to black-well plates for the LDH assay, and remaining media was sorted at -80 C for later use. Cells were treated with RLT buffer and frozen until shipped for gene expression analysis. Total RNA was isolated from the cell suspension in 75 uL of Buffer RLT (Qiagen, Germantown, MD 20874) by Quintiles/Expression Analysis (Durham, NC) using a custom isolation procedure. Total RNA from each plate well was transferred to a preamplification plate. Fluidigm's 96.96 Dynamic ArrayTM (Fluidigm, Amsterdam, the Netherlands) technology was used for gene expression analyses by quantitative reverse transcription polymerase chain reaction (qRT-PCR, performed by Quintiles/Expression Analysis, Durham, NC)89. Standard TaqManTM Assays (Applied Biosystems/ThermoFisher Scientific, Foster City, CA) were used to assess the expression of 93 genes selected based on their selectivity and sensitivity to important hepatic receptors known to be modulated by environmental chemicals; importance in human hepatocyte functionality; and hepatotoxicity. […]
# Sequence of Nuclear factor NF-kappa-B p105 subunit (Homo sapiens) (P19838 whole entry, looked up): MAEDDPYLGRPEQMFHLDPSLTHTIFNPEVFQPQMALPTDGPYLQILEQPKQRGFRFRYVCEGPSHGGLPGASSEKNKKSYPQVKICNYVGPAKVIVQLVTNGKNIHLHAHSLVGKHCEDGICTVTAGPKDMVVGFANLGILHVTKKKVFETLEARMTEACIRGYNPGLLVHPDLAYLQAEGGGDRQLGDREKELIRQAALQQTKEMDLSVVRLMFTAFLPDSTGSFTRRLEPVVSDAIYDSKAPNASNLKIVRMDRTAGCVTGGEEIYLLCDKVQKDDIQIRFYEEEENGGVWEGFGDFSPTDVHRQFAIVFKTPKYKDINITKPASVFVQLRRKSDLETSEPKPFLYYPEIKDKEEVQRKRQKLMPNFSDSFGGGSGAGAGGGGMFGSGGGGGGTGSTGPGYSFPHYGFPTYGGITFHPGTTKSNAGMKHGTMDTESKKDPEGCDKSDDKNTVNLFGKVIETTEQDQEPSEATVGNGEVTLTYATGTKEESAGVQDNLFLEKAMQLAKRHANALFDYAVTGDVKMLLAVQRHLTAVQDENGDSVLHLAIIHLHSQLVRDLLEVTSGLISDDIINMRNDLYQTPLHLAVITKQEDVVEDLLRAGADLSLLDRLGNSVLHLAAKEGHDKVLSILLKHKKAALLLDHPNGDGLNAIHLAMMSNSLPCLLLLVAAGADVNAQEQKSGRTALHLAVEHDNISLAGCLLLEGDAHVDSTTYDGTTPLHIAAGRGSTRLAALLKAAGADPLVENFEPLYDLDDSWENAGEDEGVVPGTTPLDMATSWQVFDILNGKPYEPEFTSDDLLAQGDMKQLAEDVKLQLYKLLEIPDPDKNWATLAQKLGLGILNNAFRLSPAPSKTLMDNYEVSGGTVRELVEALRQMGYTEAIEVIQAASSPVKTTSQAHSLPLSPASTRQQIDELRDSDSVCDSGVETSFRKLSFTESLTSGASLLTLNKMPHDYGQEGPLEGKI
SMILES,outcome,AC50
CCCCCCCCn1sccc1=O,inactive,
OCCCBr,inactive,
Oc1ccc2ccc3cccc4ccc1c2c34,inactive,
ClC1=C(Cl)C2(Cl)C3C(Cl)C=CC3C1(Cl)C2(Cl)Cl (stereo not given),inactive,
Nc1ccc(Cl)cc1N,,12.5 µM (active)
CC(C)N(Cc1ccccc1)C(=O)C(C)(C)C,inactive,
O=[N+]([O-])C(Br)(CO)CO,inactive,
Cc1ccc(N)c(N)c1,inactive,
O=C(Oc1ccc(Br)cc1)N1CCN2CCC1CC2,inactive,
O=Cc1ccco1,inactive,
Oc1ccccc1Cl,inactive,
Cc1ccc(N=C=O)cc1N=C=O,inactive,
Cc1cc(N=Nc2ccccc2C)ccc1N,inactive,
CCCCCOC(=O)c1ccccc1C(=O)OCCCCC,inactive,
C1=Cc2cccc3cccc1c23,inactive,
c1ccc(N=Nc2ccccc2)cc1,inactive,
CCN(CC)CCO,inactive,
C[C@]12C=CC3=C4CCC(=O)C=C4CC[C@H]3[C@@H]1CC[C@@H]2O,inactive,
COC(=O)c1ccccc1N,inactive,
COP(=S)(OC)SCN1C(=O)c2ccccc2C1=O,inactive,

SMILES,outcome,AC50
[As]#[In],inactive,
O=[N+]([O-])c1ccc(Oc2ccc(Cl)cc2Cl)cc1,inactive,
CCN(CC)N=O,inactive,
Brc1ccc(Oc2ccccc2)cc1,inactive,
O=C(Nc1ccccc1)c1ccccc1I,inactive,
CCOC(=O)[C@]1(c2ccccc2)Oc2ccccc2[C@@H]1N,inactive,
N#CC(Br)Br,inactive,
Clc1ccc(C(c2ccc(Cl)cc2)C(Cl)Cl)cc1,inactive,
CC(C)(C)C(O)(CCc1ccc(Cl)cc1)Cn1cncn1 (stereo not given),inactive,
Cc1ccc(N)cc1,inactive,
Clc1ccc(C(c2ccc(Cl)cc2)C(Cl)(Cl)Cl)cc1,inactive,
CCCCOC(=O)c1ccccc1C(=O)OCc1ccccc1,inactive,
C=CCc1ccc2c(c1)OCO2,inactive,
CN(C)c1ccc(C(=O)c2ccc(N(C)C)cc2)cc1,inactive,
Cn1cc(-c2ccccc2)c(=O)c(-c2cccc(C(F)(F)F)c2)c1,inactive,
CC(C)(O)c1cnn2c(-c3ccc(F)c(-c4c(F)cccc4C#N)c3)cnc2n1,inactive,
N#CC(Br)(Br)C(N)=O,inactive,
Cc1cccc(N)c1N,inactive,
CCC(C)c1ccc(O)cc1 (stereo not given),inactive,
ClCCOCCCl,inactive,
